From PubChem
This is a sample that favours compounds with a hit; in the whole collection about 1.3% have one here.
RTF Ca sens inh: cardiac RTF calcium desensitization; P19429+P45379; IANBD-labeled cardiac RTF, Ca2+ fluorescence; inhibition, % at 7.15 µM; 340,000 tested, 0.12% active;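 active = inhibition above the mean inhibition of all tested compounds plus 3 SD, cut at about 17% in these data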;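 note: assay run at fixed EC70 calcium of 1.6 mM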
Keap1-Nrf2 PPI: disrupts human Keap1 binding to Nrf2 peptide | Q14145 | Keap1 Kelch-Nrf2 peptide fluorescence polarization, 1536-well | inhibition, % at 9.4 µM | 340,000 tested, 0.15% active; in the data active = inhibition above about 12%;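 note: human Keap1 Kelch domain with fluorescein labeled Nrf2 9mer peptide probe; 0% = neutral control wells and 100% = peptide positive control; higher means more block of Keap1 binding to Nrf2 peptide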
Target sequence (Q14145 whole entry, looked up, the tested form may be a part): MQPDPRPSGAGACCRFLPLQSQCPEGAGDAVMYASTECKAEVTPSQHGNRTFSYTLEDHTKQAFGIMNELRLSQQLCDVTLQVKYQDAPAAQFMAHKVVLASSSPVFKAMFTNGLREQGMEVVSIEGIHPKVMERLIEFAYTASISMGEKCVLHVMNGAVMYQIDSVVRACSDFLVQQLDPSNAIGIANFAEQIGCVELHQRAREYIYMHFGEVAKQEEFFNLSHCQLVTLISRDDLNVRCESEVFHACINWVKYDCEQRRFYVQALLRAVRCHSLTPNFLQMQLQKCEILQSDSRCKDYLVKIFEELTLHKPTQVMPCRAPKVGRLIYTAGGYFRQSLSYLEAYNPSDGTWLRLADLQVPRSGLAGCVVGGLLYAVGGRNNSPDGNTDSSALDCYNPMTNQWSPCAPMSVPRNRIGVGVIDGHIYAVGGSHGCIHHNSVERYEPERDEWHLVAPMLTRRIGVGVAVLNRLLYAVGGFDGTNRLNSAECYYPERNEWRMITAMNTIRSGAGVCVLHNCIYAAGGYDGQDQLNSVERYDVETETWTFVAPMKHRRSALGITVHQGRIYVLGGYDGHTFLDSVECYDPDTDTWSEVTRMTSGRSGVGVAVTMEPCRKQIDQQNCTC
CRFR2-BP ag: agonists of human CRF-binding protein/CRF-R2 receptor complex; 350,000 tested, 0.46% active; HEK293 CRF-R2/CRF-BP, calcium dye fluorescence (FLIPR); percent of saturating CRF peptide response; activation, % at 13.2 µM;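 active = activation of at least 50%, plus an integration ratio under a set limit after plate pattern correction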;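 note: plate controls were neutral control wells without compound for no effect and CRF at EC100 for full effect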
C-LANA FP: blocks KSHV LANA C-terminal domain binding to DNA; inhibition, % at 9 µM; 340,000 tested, 0.078% active; MBP-C-LANA/FAM-LBS DNA binding, fluorescence polarization;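 active = highest replicate inhibition at or above 60% at 9 µM, even if other replicates fall short; inactive = all replicates below 60% inhibition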;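 note: 0% = neutral control wells and 100% = 4 µM acridine orange control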
CRFBP-R2 block: blocks CRF-induced signaling of the CRF-BP/CRF-R2 complex. HEK293 CRF-R2/CRF-BP, CRF-induced calcium fluorescence. inhibition, % at 11.8 µM. 350,000 tested, 0.59% active;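 active = inhibition of the ligand-induced calcium signal above about 50% at the single tested concentration, limit read from the data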
cardiac RTF act: increases calcium sensitivity of human cardiac regulated thin filaments; P19429+P45379; IANBD-labeled TnC RTF fluorescence at EC20 calcium; 0% EC20 calcium, 100% full calcium; activation, % at 7.2 µM; 340,000 tested, 0.24% active;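 active = activation above the mean over all tested compounds plus 3 SD, cut at about 30% in these data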;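 note: rise in fluorescence read as greater calcium sensitivity of cardiac thin filaments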
Numbers without * were called inactive; ? = inconclusive; / = no result given.

SMILES	RTF Ca sens inh	Keap1-Nrf2 PPI	CRFR2-BP ag	C-LANA FP	CRFBP-R2 block	cardiac RTF act
O=C(NCc1cc(C(F)(F)F)ccc1Cl)c1cccc2c1C(=O)c1ccc(N3CCCCC3)cc1S2(=O)=O	5	-17	53*	-2	-27	1
O=C(CCCc1nc2ccccc2s1)Nc1ccc(N2CCOCC2)cc1	4	1	0	-2	0	5
Cc1ccccc1NC(=O)CCC(=O)N/N=C/c1ccc(F)cc1	-2	-3	-1	1	3	10
CC(=O)NC(Cc1cccc(C)c1)C(=O)NC1CCN(c2ncccc2[N+](=O)[O-])CC1 (centres undefined)	-7	4	-2	-2	57*	4
Cc1cccc(CCN2CCN=C2Nc2ccccc2)c1	6	1	56*	0	10	-3
COc1ccc(-c2cc(C)no2)cc1S(=O)(=O)N1CCN(C(=O)c2ccco2)CC1	-3	-4	-2	-1	75*	-4
Cc1[nH]c2ccccc2c1/C=N/Nc1ccc([N+](=O)[O-])cc1S(=O)(=O)Nc1ccc(Cl)cc1	-5	0	109*	1	-141	8
O=C(O)CN1C(=O)/C(=C/c2ccc(SCc3ccccc3)o2)SC1=S	-45	-146	39	-33	-57	35*
COC(=O)c1ccc(N2CN=C(c3ccc(C)cc3)NC2=S)cc1	-5	-2	0	-1	-17	-7
CC(C)Cc1csc(NC(=O)c2ccccc2Cl)c1C(=O)O	-7	-3	-1	0	4	3
CCCCOC(=O)c1cc(-c2ccc(/C=N/n3cnnc3)o2)ccc1Cl	4	-1	-3	0	8	0
O=C(CCCN1C(=O)/C(=C/c2ccco2)SC1=S)Nc1ccccc1C(=O)O	-3	-3	-1	66*	7	-5
Cc1ccc(C(=O)N2CCN(c3ccc(C(F)(F)F)cn3)CC2)c(C)c1	2	-4	-2	0	8	-6
O=C(NC1CCN(Cc2ccccc2)C1)c1cc(S(=O)(=O)N2CCOCC2)ccc1Cl (centres undefined)	2	-1	-1	1	17	-3
O=C(Nc1cccc(OC(=O)c2ccco2)c1)c1ccco1	4	-5	11	2	-46	7
CC1=NNC(=O)/C1=C\c1cn(-c2ccccc2)nc1-c1ccc(F)cc1	-4	2	26	1	-45	1
COC1=CC(=Cc2c(N)n3nc(CC(=O)N4CCOCC4)sc3nc2=O)C=C(OC)C1=O	-8	-25	151*	0	-109	12
N#CCC(=O)Nc1ccc(C(=O)OCC(=O)NNC(=O)c2cccs2)cc1	0	-3	3	1	55*	0
CC(=O)Nc1ccc(NC(=O)C(C)OC(=O)C2CCCC2)cc1 (centres undefined)	1	2	-2	0	1	4
COc1ccc(-c2nn(-c3ccccc3)cc2/C=C2/SC(=S)N(CCC(=O)O)C2=O)cc1	-1	-17	3	3	11	-4
CS(=O)(=O)N(CC(=O)N1CCOCC1)c1cc(C(F)(F)F)ccc1Cl	-7	?	-1	2	1	2
O=C(NCc1ccc(OC(F)(F)F)cc1)c1cccc2c1C(=O)c1ccc(N3CCCCC3)cc1S2(=O)=O	-1	-3	68*	3	-20	19
CC(C)c1ccc(Nc2nc(Cl)nc(NCc3ccco3)n2)cc1	7	-5	4	-11	-1	-3
CC(C)C[C@H]1CN=C(N(C)C)N1CCc1cccc(F)c1	-1	1	0	-1	-1	-2
c1ccc(-c2nnc(CN3CCC4(CC3)OCCO4)o2)cc1	-4	3	2	-2	-5	-2
O=C(CSc1nc2ccccc2n1CCc1ccccc1)NC1CCS(=O)(=O)C1 (centres undefined)	-1	-2	-1	0	60*	-10
O=C(NCc1ccc(F)c(F)c1)C1CCC(=O)N(CC2CCCCC2)C1 (centres undefined)	-9	4	-1	0	-12	-1
Cc1nn(C)c(C)c1N1C(=O)c2cccc3c(Br)ccc(c23)C1=O	-5	-5	-3	-1	22	8
